TDP1 inh: qHTS Assay for Inhibitors of Tyrosyl-DNA Phosphodiesterase (TDP1) | Tyrosyl-DNA phosphodiesterase 1 (Homo sapiens), Q9NUW8 | recombinant TDP1, AlphaScreen DNA substrate cleavage | Potency, µM (doses to about 130 µM), without a hit: at the highest dose activity change, negative = inhibition, actives largely listed as inhibitors | 350,000 compounds, 0.28% hits | AID 485290, 2010; also: potency is read from the fitted curve at half-maximal effect; nearly all actives have a fitted effect of over 40% in size
Target sequence (Q9NUW8 whole entry, looked up): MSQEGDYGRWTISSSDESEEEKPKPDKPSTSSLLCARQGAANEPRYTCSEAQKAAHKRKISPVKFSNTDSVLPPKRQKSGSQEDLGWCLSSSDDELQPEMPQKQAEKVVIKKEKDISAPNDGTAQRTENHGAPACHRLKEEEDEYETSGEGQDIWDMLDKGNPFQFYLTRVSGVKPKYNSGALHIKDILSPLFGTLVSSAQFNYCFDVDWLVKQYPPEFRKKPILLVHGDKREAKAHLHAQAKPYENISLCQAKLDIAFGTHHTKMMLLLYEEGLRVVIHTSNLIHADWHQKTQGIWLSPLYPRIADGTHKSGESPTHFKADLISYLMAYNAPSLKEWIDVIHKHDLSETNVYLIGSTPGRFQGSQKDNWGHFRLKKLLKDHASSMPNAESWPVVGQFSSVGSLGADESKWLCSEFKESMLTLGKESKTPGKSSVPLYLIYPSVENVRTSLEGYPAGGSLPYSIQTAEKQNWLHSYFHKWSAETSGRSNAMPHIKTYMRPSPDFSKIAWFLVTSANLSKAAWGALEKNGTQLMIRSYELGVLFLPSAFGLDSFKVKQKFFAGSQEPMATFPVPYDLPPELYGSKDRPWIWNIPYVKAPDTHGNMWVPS
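Recombinant human Tdp1 (E. coli-expressed, 1 nM final) preincubated with compounds 15 min at room temperature, then 5'-biotin/3'-phosphotyrosine-FITC DNA substrate (15 nM final) added for 5 min. AlphaScreen beads (10 ug/ml final) added 10 min; cleavage lowers signal.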
DT40 TDP1 CPT: qHTS for Inhibitors of human tyrosyl-DNA phosphodiesterase 1 (TDP1): qHTS in cells in presence of CPT. Potency, µM (top dose mostly 46.2 µM), for the others: at the highest dose activity change, negative = growth inhibition, hits mostly inhibitors. chicken DT40 Tdp1-/-;hTDP1 cells + 20 nM CPT, ATP luminescence, 48 h. 420,000 compounds, 12% hits; also: potency is read from the fitted curve at half-maximal effect; nearly all actives have a fitted effect of over 55% in size
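Cell growth measured by CellTiter-Glo luminescence after a minimum 48 h, 37 C compound exposure with 20 nM CPT in Tdp1-knockout DT40 cells stably expressing hTDP1, seeded 400/well; qHTS titration format.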
TDP1 cell noCPT: qHTS for Inhibitors of human tyrosyl-DNA phosphodiesterase 1 (TDP1): qHTS in cells in absence of CPT; DT40 Tdp1-/- hTDP1 cells, no CPT, ATP luminescence, 48 h; Potency, µM (highest dose often 46.2 µM), inactives show top-dose activity change, negative = growth inhibition, actives largely listed as inhibitors; 420,000 compounds, 15% hits; AID 686978, 2013; also: potency is read from the fitted curve at half-maximal effect; nearly all actives have a fitted effect of over 55% in size
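DT40 Tdp1-/-;hTDP1 cells, no CPT (DMSO vehicle only), 400 cells/well; compounds pin-transferred; ≥48 hr, 37 °C; CellTiter-Glo 30 min RT dark, luminescence read.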
ELG1 DNA repair: qHTS screen for small molecules that inhibit ELG1-dependent DNA repair in human embryonic kidney (HEK293T) cells expressing luciferase-tagged ELG1; 330,000 compounds, 2.3% hits; Potency, µM (top dose mostly 46.1 µM), inactives show top-dose activity change, negative = inhibition, usual class: inhibitors; HEK293T ELG1-luciferase reporter, luminescence, 16 h; DNA damage induced by 5-fluorouridine; also: potency is read from the fitted curve at half-maximal effect; nearly all actives have a fitted effect of over 55% in size
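Reporter activity after DNA damage by 5-fluorouridine is monitored. Compound-treated cells incubate 16 hr at 37 °C, then ONE-Glo is added for 30 min before luminescence reading.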
Giardia killer: Small Molecules that selectively kill Giardia lamblia: qHTS; Giardia lamblia trophozoite viability; activity change, % at 7.66 µM, hits read low; 340,000 compounds, 0.15% hits; AID 540267, 2011; in the data active = activity change below about -80%; inconclusive = between about -30% and that limit;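 also: parasites exposed to compound for two days anaerobically before the ATP read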
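Giardia lamblia trophozoites (100 cells/well) were incubated with compounds for 48 h at 37 deg C under anaerobic conditions. Viability was read as ATP content by one-step luminescence after 15-30 min at room temperature.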
IL1B secr inh: qHTS for Inhibitors of Inflammasome Signaling: IL-1-beta AlphaLISA Primary Screen; THP-1 LPS/ATP IL-1B secretion, AlphaLISA, 16 h; stronger effect = lower value; activity change, % at 57.5 µM; 360,000 compounds, 4.7% hits; AID 743279, 2014; in the data active = activity change below about -50%; inconclusive = mostly about -30% to -49%
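Secreted IL-1B measured by AlphaLISA bead assay after 16 h compound exposure of THP-1 cells; compounds (final up to 57.5 uM) added 1 h before LPS (250 ng/mL) and ATP (1.25 mM) stimulation; lower signal means less secretion.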
Starred values were filed as active, the others as inactive; [ ] = another dose, or the depositor's remark. An excerpt weighted towards active compounds, which were near 19% of everything screened. Unless noted, calls follow the shape of the dose curve; as a rule, active = well fitted curve in the direction sought with a large enough effect; inconclusive = small, poorly fitted or top-dose-only effect, or another doubt; inactive = no such curve, though single readings can be large; an effect the other way counts as inactive or inconclusive. % is scaled to controls: 0 for no effect and ±100 for the full control effect.

Results for O=C(Nc1ccc(Cc2ccncc2)cc1)c1cccs1 ?
TDP1 inh: 5%; DT40 TDP1 CPT: inconclusive; TDP1 cell noCPT: 1%; ELG1 DNA repair: 10%; Giardia killer: -17; IL1B secr inh: -75*

Results for COc1ccccc1NC(=O)CSc1nc2ccccc2c(=O)n1C ?
DT40 TDP1 CPT: 15µM*; TDP1 cell noCPT: 9.2µM*; ELG1 DNA repair: inconclusive; Giardia killer: 9; IL1B secr inh: 17

How did COc1cccc(N2CCN(C(=O)c3ccc(CS(=O)Cc4ccc(C)cc4)o3)CC2)c1 (stereo unspecified) do in these assays?
TDP1 inh: 4%; DT40 TDP1 CPT: inconclusive; TDP1 cell noCPT: inconclusive; ELG1 DNA repair: 15µM*; Giardia killer: -12; IL1B secr inh: -1

Results for COc1ccc(NC(=O)c2oc3ccccc3c2NC(=O)Cc2ccc(F)cc2)c(OC)c1 ?
TDP1 inh: 4%; DT40 TDP1 CPT: 12µM*; TDP1 cell noCPT: 8.2µM*

What do the screens show for `CC1CCCN(CCCOc2ccc(Cl)cc2Br)C1` (stereo unspecified)?
TDP1 inh: 7%; DT40 TDP1 CPT: inconclusive; TDP1 cell noCPT: inconclusive; ELG1 DNA repair: inconclusive; Giardia killer: -11; IL1B secr inh: -3

How did C=CCC[C@@H](Cc1ccc(F)cc1)C(=O)OC[C@@H](NC(=O)[C@H](CC=C)CC(=O)NCCO)C(C)(C)C do in these assays?
TDP1 inh: 2%; DT40 TDP1 CPT: inconclusive; TDP1 cell noCPT: inconclusive; ELG1 DNA repair: 18%; Giardia killer: -25; IL1B secr inh: 5

How did Cc1ccc(Nc2c(-c3ccc(C)cc3)nc3ccc(C)cn23)cc1 do in these assays?
TDP1 inh: 0%; DT40 TDP1 CPT: inconclusive; TDP1 cell noCPT: inconclusive

What do the screens show for `Cc1ccc(S(=O)(=O)N2CCN(Cc3cc(=O)n4ccccc4n3)CC2)c(C)c1`?
TDP1 inh: 1%; DT40 TDP1 CPT: inconclusive; TDP1 cell noCPT: -2%; ELG1 DNA repair: 7.3µM*; Giardia killer: -2; IL1B secr inh: 45

How did Cc1cc(C)cc(Cn2c3ccc(NC(=O)NCc4ccc(F)cc4)cc3c(=O)n2C)c1 do in these assays?
DT40 TDP1 CPT: inconclusive; TDP1 cell noCPT: inconclusive; IL1B secr inh: -8

Results for CCN(Cc1cccc(S(=O)(=O)O)c1)c1ccc(C(=C2C=CC(=[N+](CC)Cc3cccc(S(=O)(=O)O)c3)C=C2)c2ccc(O)cc2S(=O)(=O)O)cc1 ?
DT40 TDP1 CPT: -93%; TDP1 cell noCPT: -86%

How did O=C(CSc1nncs1)NCCCc1ccccc1 do in these assays?
TDP1 inh: 5%; DT40 TDP1 CPT: 1%; TDP1 cell noCPT: -18%; ELG1 DNA repair: inconclusive; Giardia killer: -5; IL1B secr inh: -3

What do the screens show for `Cc1ccc(S(=O)(=O)CCC(=O)NC2CCCC2)cc1`?
TDP1 inh: 3%; DT40 TDP1 CPT: -16%; TDP1 cell noCPT: 13%; ELG1 DNA repair: -9%; Giardia killer: 7; IL1B secr inh: 7

What do the screens show for `CCOC(=O)C1=C[C@@H](C(C)(C)C)N(S(=O)(=O)c2ccc(C)cc2)[C@H]1c1cccc(Cl)c1`?
DT40 TDP1 CPT: 15µM*; TDP1 cell noCPT: 13µM*; IL1B secr inh: 34

How did COc1cccc(NS(=O)(=O)c2ccc3c(c2)CCCN3C(=O)C2CCC2)c1 do in these assays?
TDP1 inh: 7%; DT40 TDP1 CPT: 23µM*; TDP1 cell noCPT: inconclusive

Results for CN(CC(=O)Nc1ccc(N2CCOCC2)cc1)C(=O)CSc1ccc(Br)cc1 ?
TDP1 inh: 89µM*; DT40 TDP1 CPT: inconclusive; TDP1 cell noCPT: 15µM*; ELG1 DNA repair: 12%; Giardia killer: 2; IL1B secr inh: 1

How did Cn1c(CSCc2ccc(Cl)c(Cl)c2)nnc1SCC(=O)Nc1nccs1 do in these assays?
TDP1 inh: 0%; DT40 TDP1 CPT: 26µM*; TDP1 cell noCPT: 18µM*; ELG1 DNA repair: inconclusive; Giardia killer: 32; IL1B secr inh: -9

How did COC(=O)c1nc(Nc2cc(F)cc(F)c2)nc(NC2CCCC2)n1 do in these assays?
TDP1 inh: 0%

What do the screens show for `Cc1ccc(NC(=O)COc2cccc3ccc(C)nc23)c(Br)c1`?
TDP1 inh: -3%; DT40 TDP1 CPT: inconclusive; TDP1 cell noCPT: 23µM*; ELG1 DNA repair: -10%; Giardia killer: -20; IL1B secr inh: 0

How did COc1ccc([N+](=O)[O-])cc1NC(c1nnc(-c2ccccc2)o1)c1ccccc1F (stereo unspecified) do in these assays?
TDP1 inh: 3%; DT40 TDP1 CPT: 15%; TDP1 cell noCPT: 10%

Results for O=C(NCC1CCC2(CCN(Cc3ccc4ncccc4c3)CC2)O1)C1CCCO1 (stereo unspecified) ?
DT40 TDP1 CPT: -7%; TDP1 cell noCPT: -14%

Results for Cc1cc(C(=O)CSc2n[nH]c(N)n2)c(C)n1-c1ccccc1 ?
TDP1 inh: 7%; DT40 TDP1 CPT: inconclusive; TDP1 cell noCPT: -21%; ELG1 DNA repair: inconclusive; Giardia killer: 33; IL1B secr inh: -8

How did COc1ccc(/C=C/c2ccc(=O)n(Cc3ccccc3)n2)cc1 do in these assays?
TDP1 inh: -1%; DT40 TDP1 CPT: inconclusive; TDP1 cell noCPT: inconclusive; ELG1 DNA repair: inconclusive; Giardia killer: 8; IL1B secr inh: -156*

Results for COc1ccc(Cn2c(C(=O)O)c(CNCCc3cc(OC)ccc3OC)c3ccc(C)cc32)cc1 ?
TDP1 inh: 11%; DT40 TDP1 CPT: inconclusive; TDP1 cell noCPT: 16µM*

Results for C=CCC1(O)C=CCC2C3C4C(OC(C)(C)C)C2C1C34 (stereo unspecified) ?
TDP1 inh: 6%[21 µM]

High-throughput results as filed in PubChem.
